# According to paper PMC7862700, “An all-to-all approach to the identification of sequence-specific readers for epigenetic DNA modifications on cytosine”:
# How the values were obtained:
# Test in all cases: DAPPL (digital affinity profiling via proximity ligation, sequencing); 10 mM Tris-HCl pH 7.5, 50 mM NaCl, 1 mM DTT, 4% glycerol, room temperature, 30 min; GST-TFs on glutathione beads, 16-mer random dsDNA library, 0.1% formaldehyde crosslink after washing; high values mean tight binding
# Settings in all cases: protein: recombinant; tags: N-terminal GST; dsDNA, one strand shown
# [1] = molecular target: T1, FLI1 (Homo sapiens, UniProt Q01543 1-452)
# T1 sequence: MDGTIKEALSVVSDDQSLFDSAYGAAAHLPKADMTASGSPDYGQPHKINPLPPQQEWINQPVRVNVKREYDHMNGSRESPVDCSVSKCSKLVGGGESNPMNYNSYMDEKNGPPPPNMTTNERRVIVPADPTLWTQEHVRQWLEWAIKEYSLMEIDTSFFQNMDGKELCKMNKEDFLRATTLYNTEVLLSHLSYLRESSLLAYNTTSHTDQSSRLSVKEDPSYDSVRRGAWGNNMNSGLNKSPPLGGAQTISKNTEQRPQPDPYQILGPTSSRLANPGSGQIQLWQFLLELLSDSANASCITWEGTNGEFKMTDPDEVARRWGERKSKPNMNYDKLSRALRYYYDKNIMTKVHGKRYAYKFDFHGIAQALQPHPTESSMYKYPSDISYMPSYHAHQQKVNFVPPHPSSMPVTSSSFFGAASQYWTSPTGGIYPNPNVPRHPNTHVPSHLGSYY
# In short: (§1)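 Each value of binding signal is a hexamer's read frequency for a factor divided by the same hexamer's frequency in the tag-only sample. Barcoded, bead-captured GST fusions of human transcription factors made in yeast were pooled with that sample and incubated with 200 nmole of a random double-stranded 16-mer DNA library in Tris/NaCl/DTT/glycerol buffer at room temperature for 30 min. Washing, 0.1% formaldehyde crosslinking, proximity ligation, PCR and Illumina NextSeq500 sequencing followed.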
# [2] = molecular target: T2, ELK1 (Homo sapiens, UniProt P19419 1-428)
# T2 sequence: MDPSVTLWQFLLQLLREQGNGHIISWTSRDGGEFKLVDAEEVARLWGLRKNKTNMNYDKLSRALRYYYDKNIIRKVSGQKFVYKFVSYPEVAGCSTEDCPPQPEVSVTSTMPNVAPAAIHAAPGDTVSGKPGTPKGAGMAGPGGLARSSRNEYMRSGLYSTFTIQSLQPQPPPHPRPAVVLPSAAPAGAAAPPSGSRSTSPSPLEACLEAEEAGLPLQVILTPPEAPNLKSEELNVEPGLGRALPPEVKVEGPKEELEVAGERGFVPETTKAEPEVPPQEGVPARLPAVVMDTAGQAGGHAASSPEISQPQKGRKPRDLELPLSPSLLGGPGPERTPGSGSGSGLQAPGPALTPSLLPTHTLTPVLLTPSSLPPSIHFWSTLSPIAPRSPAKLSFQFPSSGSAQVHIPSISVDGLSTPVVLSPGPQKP
# In short: as §1
# [3] = molecular target: T3, GABPA (Homo sapiens, UniProt Q06546 1-454)
# T3 sequence: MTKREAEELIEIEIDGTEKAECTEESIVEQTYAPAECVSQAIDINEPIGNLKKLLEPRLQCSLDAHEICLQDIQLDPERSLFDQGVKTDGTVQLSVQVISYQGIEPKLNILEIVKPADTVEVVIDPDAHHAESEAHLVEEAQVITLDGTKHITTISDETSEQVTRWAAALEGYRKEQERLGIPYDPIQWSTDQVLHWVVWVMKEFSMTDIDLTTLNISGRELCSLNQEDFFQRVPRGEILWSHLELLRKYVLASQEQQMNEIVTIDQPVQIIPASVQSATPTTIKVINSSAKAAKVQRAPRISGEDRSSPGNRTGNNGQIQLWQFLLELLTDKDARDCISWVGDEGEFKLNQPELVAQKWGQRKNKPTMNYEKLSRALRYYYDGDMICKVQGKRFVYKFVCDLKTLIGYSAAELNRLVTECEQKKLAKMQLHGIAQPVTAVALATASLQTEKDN
# In short: as §1
# [4] = molecular target: T4, ERG (Homo sapiens, UniProt P11308 1-479)
# T4 sequence: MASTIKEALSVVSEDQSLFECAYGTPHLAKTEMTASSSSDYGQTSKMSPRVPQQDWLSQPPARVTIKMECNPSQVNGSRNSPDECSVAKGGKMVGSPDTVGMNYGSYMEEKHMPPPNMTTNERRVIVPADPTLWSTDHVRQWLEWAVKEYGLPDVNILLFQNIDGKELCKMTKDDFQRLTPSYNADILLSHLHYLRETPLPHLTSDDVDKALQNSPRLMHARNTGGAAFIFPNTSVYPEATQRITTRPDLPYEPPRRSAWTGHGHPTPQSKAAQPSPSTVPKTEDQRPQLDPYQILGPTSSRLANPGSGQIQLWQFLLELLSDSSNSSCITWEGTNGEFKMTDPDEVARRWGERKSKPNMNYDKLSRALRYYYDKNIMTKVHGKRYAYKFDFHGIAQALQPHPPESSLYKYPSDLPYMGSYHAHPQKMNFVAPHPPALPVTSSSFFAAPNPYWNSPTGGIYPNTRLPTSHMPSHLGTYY
# In short: as §1
# [5] = molecular target: ELF1 (Homo sapiens, UniProt P32519 1-619)
# Sequence of ELF1 (P32519 whole entry): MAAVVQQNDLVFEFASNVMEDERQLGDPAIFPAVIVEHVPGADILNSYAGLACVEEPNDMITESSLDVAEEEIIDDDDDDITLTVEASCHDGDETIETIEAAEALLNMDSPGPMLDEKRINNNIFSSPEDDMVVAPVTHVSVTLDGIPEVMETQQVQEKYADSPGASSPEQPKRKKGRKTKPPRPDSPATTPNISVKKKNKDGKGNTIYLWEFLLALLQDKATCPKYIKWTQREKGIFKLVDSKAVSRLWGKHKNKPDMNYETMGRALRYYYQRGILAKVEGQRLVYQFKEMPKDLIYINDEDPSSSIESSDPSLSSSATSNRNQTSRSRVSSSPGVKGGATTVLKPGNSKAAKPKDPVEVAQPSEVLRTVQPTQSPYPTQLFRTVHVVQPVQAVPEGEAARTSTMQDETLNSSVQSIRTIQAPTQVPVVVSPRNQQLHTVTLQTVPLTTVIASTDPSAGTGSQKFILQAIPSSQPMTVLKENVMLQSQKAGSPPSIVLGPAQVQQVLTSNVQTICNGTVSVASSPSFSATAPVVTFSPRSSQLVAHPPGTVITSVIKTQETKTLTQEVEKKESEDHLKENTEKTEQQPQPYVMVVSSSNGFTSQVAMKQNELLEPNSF
# In short: as §1
# [6] = molecular target: T5, EHF (Homo sapiens, UniProt Q9NZC4 1-300)
# T5 sequence: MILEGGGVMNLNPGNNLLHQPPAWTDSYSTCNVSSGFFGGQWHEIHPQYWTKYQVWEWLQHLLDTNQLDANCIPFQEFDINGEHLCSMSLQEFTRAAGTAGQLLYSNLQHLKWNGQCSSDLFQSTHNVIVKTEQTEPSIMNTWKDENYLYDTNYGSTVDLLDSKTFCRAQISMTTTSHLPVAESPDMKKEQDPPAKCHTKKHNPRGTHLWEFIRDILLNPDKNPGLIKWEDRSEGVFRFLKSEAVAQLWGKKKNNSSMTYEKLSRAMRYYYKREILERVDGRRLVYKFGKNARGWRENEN
# In short: as §1
# [7] = molecular target: SPI1 (Homo sapiens, UniProt P17947 1-270)
# In short: as §1
# [8] = molecular target: SPIB (Homo sapiens, UniProt Q01892 1-262)
# Sequence of SPIB (Q01892 whole entry): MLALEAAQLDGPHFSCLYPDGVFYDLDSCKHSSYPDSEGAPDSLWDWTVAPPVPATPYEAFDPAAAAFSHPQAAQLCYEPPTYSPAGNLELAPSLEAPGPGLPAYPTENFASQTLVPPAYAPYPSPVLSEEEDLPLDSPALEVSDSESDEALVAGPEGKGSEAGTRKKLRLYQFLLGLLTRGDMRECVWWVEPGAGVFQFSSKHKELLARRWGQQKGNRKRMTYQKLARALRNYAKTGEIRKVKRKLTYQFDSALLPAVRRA
# In short: as §1
# [9] = molecular target: T6, ELK3 (Homo sapiens, UniProt P41970 1-407)
# T6 sequence: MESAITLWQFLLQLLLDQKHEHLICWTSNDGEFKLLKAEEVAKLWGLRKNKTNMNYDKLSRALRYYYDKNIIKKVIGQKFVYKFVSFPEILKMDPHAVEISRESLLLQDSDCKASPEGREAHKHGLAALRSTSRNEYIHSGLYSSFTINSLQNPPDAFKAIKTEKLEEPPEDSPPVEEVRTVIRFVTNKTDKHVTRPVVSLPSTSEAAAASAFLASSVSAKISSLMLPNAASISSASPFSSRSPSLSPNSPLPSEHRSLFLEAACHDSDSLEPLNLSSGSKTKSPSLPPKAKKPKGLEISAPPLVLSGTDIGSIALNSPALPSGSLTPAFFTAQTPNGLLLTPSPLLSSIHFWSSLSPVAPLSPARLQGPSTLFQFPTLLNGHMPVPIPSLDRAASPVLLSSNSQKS
# In short: as §1
# [10] = molecular target: T7, FEV (Homo sapiens, UniProt Q99581 1-238)
# T7 sequence: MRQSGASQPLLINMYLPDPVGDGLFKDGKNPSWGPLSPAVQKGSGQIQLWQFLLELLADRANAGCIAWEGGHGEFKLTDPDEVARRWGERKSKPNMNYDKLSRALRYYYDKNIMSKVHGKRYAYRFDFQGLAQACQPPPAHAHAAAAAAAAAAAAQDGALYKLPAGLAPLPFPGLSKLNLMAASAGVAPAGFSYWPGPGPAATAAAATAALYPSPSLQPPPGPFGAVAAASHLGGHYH
# In short: as §1
# [11] = molecular target: ETV5 (Homo sapiens, UniProt P41161 1-510)
# Sequence of ETV5 (P41161 whole entry): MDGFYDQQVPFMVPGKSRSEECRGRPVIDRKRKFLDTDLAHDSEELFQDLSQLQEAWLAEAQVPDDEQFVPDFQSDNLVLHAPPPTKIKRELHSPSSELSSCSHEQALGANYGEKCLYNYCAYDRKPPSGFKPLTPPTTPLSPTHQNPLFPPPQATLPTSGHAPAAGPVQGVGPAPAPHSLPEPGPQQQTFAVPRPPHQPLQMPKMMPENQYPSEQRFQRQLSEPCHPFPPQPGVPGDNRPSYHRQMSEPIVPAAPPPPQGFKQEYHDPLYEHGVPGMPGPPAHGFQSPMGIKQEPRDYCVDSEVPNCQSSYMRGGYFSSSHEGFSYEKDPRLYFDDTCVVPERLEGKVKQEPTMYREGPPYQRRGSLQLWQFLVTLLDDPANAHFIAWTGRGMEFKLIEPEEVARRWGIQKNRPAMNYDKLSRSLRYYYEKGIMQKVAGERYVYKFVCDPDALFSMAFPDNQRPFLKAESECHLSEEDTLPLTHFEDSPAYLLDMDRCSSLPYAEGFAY
# In short: as §1
# [12] = molecular target: T8, SPIC (Homo sapiens, UniProt Q8N5J4 1-248)
# T8 sequence: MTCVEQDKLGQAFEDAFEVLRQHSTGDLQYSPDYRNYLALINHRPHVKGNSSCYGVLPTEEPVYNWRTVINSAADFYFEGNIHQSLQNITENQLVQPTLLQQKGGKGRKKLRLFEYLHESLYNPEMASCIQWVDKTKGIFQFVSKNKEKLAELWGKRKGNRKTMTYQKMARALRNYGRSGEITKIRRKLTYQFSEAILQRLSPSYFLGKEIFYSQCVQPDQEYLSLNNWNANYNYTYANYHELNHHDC
# In short: as §1
# [13] = molecular target: ELF4 (Homo sapiens, UniProt Q99607 1-663)
# Sequence of ELF4 (Q99607 whole entry): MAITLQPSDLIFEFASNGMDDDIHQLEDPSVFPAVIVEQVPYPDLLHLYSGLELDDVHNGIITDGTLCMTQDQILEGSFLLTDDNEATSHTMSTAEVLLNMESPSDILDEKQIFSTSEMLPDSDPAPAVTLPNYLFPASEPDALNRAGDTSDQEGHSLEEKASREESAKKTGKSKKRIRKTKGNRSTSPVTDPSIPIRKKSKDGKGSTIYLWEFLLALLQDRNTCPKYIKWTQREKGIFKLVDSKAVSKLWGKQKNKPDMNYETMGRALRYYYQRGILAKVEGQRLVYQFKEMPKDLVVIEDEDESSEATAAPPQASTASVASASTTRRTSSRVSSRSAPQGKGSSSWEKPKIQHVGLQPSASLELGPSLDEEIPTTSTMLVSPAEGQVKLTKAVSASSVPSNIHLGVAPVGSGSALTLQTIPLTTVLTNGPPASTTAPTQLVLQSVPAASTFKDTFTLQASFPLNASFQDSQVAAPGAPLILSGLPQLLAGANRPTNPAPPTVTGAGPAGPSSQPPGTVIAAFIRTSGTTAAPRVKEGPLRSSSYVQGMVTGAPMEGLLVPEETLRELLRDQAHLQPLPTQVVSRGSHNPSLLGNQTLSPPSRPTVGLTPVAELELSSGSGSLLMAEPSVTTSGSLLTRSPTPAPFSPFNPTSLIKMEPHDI
# In short: as §1
# [14] = molecular target: T9, ELK4 (Homo sapiens, UniProt P28324-2 1-405)
# T9 sequence: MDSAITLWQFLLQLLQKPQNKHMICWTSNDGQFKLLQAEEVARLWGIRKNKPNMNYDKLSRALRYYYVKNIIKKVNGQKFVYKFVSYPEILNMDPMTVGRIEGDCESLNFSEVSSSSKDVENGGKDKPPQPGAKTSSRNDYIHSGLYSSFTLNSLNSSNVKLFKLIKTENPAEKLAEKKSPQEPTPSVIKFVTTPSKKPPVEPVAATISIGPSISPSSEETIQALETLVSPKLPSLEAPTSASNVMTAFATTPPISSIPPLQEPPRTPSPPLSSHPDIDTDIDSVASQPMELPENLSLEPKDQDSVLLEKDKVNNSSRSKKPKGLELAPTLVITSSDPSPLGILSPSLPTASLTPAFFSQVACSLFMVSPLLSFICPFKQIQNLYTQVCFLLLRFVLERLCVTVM
# In short: as §1
# [15] = molecular target: T10, ETV2 (Homo sapiens, UniProt O00321 1-342)
# T10 sequence: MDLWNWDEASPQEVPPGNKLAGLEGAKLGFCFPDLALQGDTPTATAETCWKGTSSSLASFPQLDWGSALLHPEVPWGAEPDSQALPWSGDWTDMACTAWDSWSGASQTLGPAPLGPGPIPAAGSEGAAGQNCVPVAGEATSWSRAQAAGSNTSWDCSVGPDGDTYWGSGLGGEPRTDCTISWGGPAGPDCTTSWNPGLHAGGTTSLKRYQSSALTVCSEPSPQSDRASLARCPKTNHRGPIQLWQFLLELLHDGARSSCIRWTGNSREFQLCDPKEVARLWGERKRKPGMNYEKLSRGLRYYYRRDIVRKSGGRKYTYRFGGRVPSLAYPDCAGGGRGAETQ
# In short: as §1
# [16] = molecular target: T11, ELF3 (Homo sapiens, UniProt P78545 1-371)
# T11 sequence: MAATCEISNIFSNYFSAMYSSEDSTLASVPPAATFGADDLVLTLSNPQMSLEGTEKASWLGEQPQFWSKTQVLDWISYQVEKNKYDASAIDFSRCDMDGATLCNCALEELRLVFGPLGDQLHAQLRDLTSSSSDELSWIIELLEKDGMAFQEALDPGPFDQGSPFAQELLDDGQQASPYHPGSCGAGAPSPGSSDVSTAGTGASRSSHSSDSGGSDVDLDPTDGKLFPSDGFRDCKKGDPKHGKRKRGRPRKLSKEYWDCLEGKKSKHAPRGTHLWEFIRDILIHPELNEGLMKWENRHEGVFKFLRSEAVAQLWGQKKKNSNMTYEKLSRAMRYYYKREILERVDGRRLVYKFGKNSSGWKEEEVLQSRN
# In short: as §1
# [17] = molecular target: ETV1 (Homo sapiens, UniProt P50549 1-477)
# Sequence of ETV1 (P50549 whole entry): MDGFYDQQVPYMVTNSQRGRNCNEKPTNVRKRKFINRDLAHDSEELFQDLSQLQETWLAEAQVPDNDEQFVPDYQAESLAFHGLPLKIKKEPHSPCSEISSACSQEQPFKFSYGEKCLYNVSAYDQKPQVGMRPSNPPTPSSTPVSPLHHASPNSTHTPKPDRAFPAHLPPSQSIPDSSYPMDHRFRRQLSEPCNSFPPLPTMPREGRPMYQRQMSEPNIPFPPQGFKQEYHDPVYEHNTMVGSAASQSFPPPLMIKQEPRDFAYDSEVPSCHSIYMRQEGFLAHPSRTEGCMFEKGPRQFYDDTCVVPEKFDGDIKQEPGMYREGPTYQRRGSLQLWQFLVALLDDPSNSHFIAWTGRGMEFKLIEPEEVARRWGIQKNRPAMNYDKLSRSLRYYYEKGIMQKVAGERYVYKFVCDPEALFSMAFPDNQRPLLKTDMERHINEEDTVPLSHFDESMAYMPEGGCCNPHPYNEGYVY
# In short: as §1
Sequence,binding signal [1],binding signal [2],binding signal [3],binding signal [4],binding signal [5],binding signal [6],binding signal [7],binding signal [8],binding signal [9],binding signal [10],binding signal [11],binding signal [12],binding signal [13],binding signal [14],binding signal [15],binding signal [16],binding signal [17]
GACATC,"1.36 fold enrichment (6-mer frequency, TF over GST control)","1.4 fold enrichment (6-mer frequency, TF over GST control)","1.31 fold enrichment (6-mer frequency, TF over GST control)","1.27 fold enrichment (6-mer frequency, TF over GST control)","1.21 fold enrichment (6-mer frequency, TF over GST control)","1.35 fold enrichment (6-mer frequency, TF over GST control)","1.26 fold enrichment (6-mer frequency, TF over GST control)","1.3 fold enrichment (6-mer frequency, TF over GST control)","1.38 fold enrichment (6-mer frequency, TF over GST control)","1.73 fold enrichment (6-mer frequency, TF over GST control)","1.3 fold enrichment (6-mer frequency, TF over GST control)","1.26 fold enrichment (6-mer frequency, TF over GST control)","1.26 fold enrichment (6-mer frequency, TF over GST control)","1.34 fold enrichment (6-mer frequency, TF over GST control)","1.31 fold enrichment (6-mer frequency, TF over GST control)","1.23 fold enrichment (6-mer frequency, TF over GST control)","1.33 fold enrichment (6-mer frequency, TF over GST control)"
CACGCC,"1.12 fold enrichment (6-mer frequency, TF over GST control)","1.25 fold enrichment (6-mer frequency, TF over GST control)","1.27 fold enrichment (6-mer frequency, TF over GST control)","1.29 fold enrichment (6-mer frequency, TF over GST control)","1.26 fold enrichment (6-mer frequency, TF over GST control)","1.18 fold enrichment (6-mer frequency, TF over GST control)","1.2 fold enrichment (6-mer frequency, TF over GST control)","1.15 fold enrichment (6-mer frequency, TF over GST control)","1.22 fold enrichment (6-mer frequency, TF over GST control)","1.19 fold enrichment (6-mer frequency, TF over GST control)","1.17 fold enrichment (6-mer frequency, TF over GST control)","1.01 fold enrichment (6-mer frequency, TF over GST control)","1.25 fold enrichment (6-mer frequency, TF over GST control)","1.24 fold enrichment (6-mer frequency, TF over GST control)","1.22 fold enrichment (6-mer frequency, TF over GST control)","1.27 fold enrichment (6-mer frequency, TF over GST control)","1.19 fold enrichment (6-mer frequency, TF over GST control)"
CTGTCA,"1.21 fold enrichment (6-mer frequency, TF over GST control)","1.11 fold enrichment (6-mer frequency, TF over GST control)","1.2 fold enrichment (6-mer frequency, TF over GST control)","1.14 fold enrichment (6-mer frequency, TF over GST control)","1.19 fold enrichment (6-mer frequency, TF over GST control)","1.12 fold enrichment (6-mer frequency, TF over GST control)","1.1 fold enrichment (6-mer frequency, TF over GST control)","1.15 fold enrichment (6-mer frequency, TF over GST control)","1.08 fold enrichment (6-mer frequency, TF over GST control)","1.03 fold enrichment (6-mer frequency, TF over GST control)","1.06 fold enrichment (6-mer frequency, TF over GST control)","1.27 fold enrichment (6-mer frequency, TF over GST control)","1.13 fold enrichment (6-mer frequency, TF over GST control)","1.27 fold enrichment (6-mer frequency, TF over GST control)","1.19 fold enrichment (6-mer frequency, TF over GST control)","1.16 fold enrichment (6-mer frequency, TF over GST control)","1.14 fold enrichment (6-mer frequency, TF over GST control)"
